# Several values for one entry are separate records, joined by “and”; a condition that tells them apart may be missing. Equal values may be shown once. Results filed as inconclusive are left out. The source holds several records for some structures; these can differ, active in one and inactive in another. Activity calls are given as the source filed them. Rule for the calls, unless noted: active = hit-call score of the fitted dose curve at least 0.9, where 1 is the maximum; inactive = score below 0.9.
# Key:
# [1] = biological target: human RAR-related Orphan Receptor beta (RORb), RORB (gene 6096) (UniProt Q92753); assay: ATG_RORb_TRANS: Attagene TRANS-FACTORIAL HepG2 Assay for human RAR-related Orphan Receptor beta (RORb) (AID 2283010; active = hit-call score of the fitted dose curve at least 0.9, where 1 is the maximum)
# Outline: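 HepG2 cells transiently transfected with GAL4-UAS reporter units expressing chimeric NR-Gal4 protein; reporter mRNA measured 24 h after dosing by RT-PCR, 6-FAM labelling and capillary electrophoresis. Gain-of-signal fitted relative to DMSO baseline.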
# [2] = biological target: Retinoic acid receptor RXR-alpha (Homo sapiens) (UniProt P19793); assay: ATG_RXRa_TRANS: Attagene TRANS-FACTORIAL HepG2 Assay for human Retinoid X Receptor alpha (RXRa) (AID 2283012; active = hit-call score of the fitted dose curve at least 0.9, where 1 is the maximum)
# Outline: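 HepG2 cells transiently transfected with GAL4-UAS reporter units and chimeric RXRa-Gal4 protein, treated 24 h. Reporter mRNA measured by RT-PCR, fluorescent labelling, HpaI digestion and capillary electrophoresis. Induction fitted against DMSO.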
# [3] = biological target: human Retinoid X Receptor beta (RXRb), RXRB (gene 6257) (UniProt P28702); assay: ATG_RXRb_TRANS: Attagene TRANS-FACTORIAL HepG2 Assay for human Retinoid X Receptor beta (RXRb) (AID 2283013; active = hit-call score of the fitted dose curve at least 0.9, where 1 is the maximum)
# Outline: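 HepG2 cells were transiently transfected with multiplexed GAL4-UAS reporters and a chimeric RXRb-Gal4 construct, then exposed for 24 h. Reporter mRNA was quantified by RT-PCR, FAM labeling, HpaI digestion and capillary electrophoresis; gain of signal was scored against DMSO.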
# [4] = biological target: human Thyroid Receptor alpha (THRa1), THRA (gene 7067) (UniProt P10827); assay: ATG_THRa1_TRANS: Attagene TRANS-FACTORIAL HepG2 Assay for human Thyroid Receptor alpha (THRa1) (AID 2283014; active = hit-call score of the fitted dose curve at least 0.9, where 1 is the maximum)
# Outline: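 HepG2 cells transiently transfected with multiplexed GAL4-UAS reporter units for exogenous chimeric THRa1-Gal4; reporter mRNA measured 24 h after dosing by RT-PCR, 6-FAM labelling, HpaI digestion and capillary electrophoresis. Gain-of-signal fitted versus DMSO baseline.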
# [5] = read-out: E-selectin (Homo sapiens) (UniProt P16581); assay: BSK_3C_Eselectin: BioMAP Diversity Plus: 3C Assay for Eselectin Biomarker Activity (AID 2283015); details: primary human endothelial cells (HUVEC); actives raise or lower the signal
# Outline: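 Primary human umbilical vein endothelial cells (3C system) were dosed with chemical and cell-surface E-selectin measured by ELISA 24 h later. Bidirectional curve fitting used DMSO as negative control and baseline.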
# [6] = read-out: Interleukin-1 alpha (IL1a), IL1A (gene 3552); assay: BSK_BE3C_IL1a: BioMAP Diversity Plus: BE3C Assay for Interleukin-1 alpha (IL1a) Biomarker Activity (AID 2283016); details: primary human bronchial epithelial cells; actives raise or lower the signal
# Outline: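 Human primary bronchial epithelial cells, 24 h chemical exposure; IL-1a quantified by ELISA, fitted bidirectionally against DMSO. Cytotoxicity assessed in parallel by SRB total-protein staining at the time of measurement.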
# [7] = read-out: Monocyte Chemoattractant Protein-1 (MCP1), CCL2 (gene 6347); assay: BSK_3C_MCP1: BioMAP Diversity Plus: 3C Assay for Monocyte Chemoattractant Protein-1 (MCP1) Biomarker Activity (AID 2283017); details: primary human endothelial cells (HUVEC); actives raise or lower the signal
# Outline: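 Primary human umbilical vein endothelial cells (3C system) were exposed to test chemical for 24 h, after which MCP-1 was quantified by ELISA. Activity was fitted bidirectionally against DMSO as negative control and baseline.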
# [8] = read-out: Monocyte Chemoattractant Protein-1 (MCP1), CCL2 (gene 6347); assay: BSK_4H_MCP1: BioMAP Diversity Plus: 4H Assay for Monocyte Chemoattractant Protein-1 (MCP1) Biomarker Activity (AID 2283018); details: primary human endothelial cells (HUVEC); actives raise or lower the signal
# Outline: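 Human umbilical vein endothelial cells (4H system) exposed to chemicals for 24 h in 96-well format. MCP-1 measured by ELISA; bidirectional fitting against DMSO, with SRB total-protein staining in parallel cultures for cytotoxicity.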
# [9] = read-out: Human Leukocyte Antigen - DR isotype (HLADR), HLA-DRA (gene 3122); assay: BSK_3C_HLADR: BioMAP Diversity Plus: 3C Assay for Human Leukocyte Antigen - DR isotype (HLADR) Biomarker Activity (AID 2283019); details: primary human endothelial cells (HUVEC); actives raise or lower the signal;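 for outcome: ELISA of cell-surface HLA-DR on HUVEC 24 h after dosing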
# Outline: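 Primary human umbilical vein endothelial cells (3C system) were dosed with compound and cell-surface HLA-DR was quantified by ELISA at 24 h. Activity was fitted bidirectionally against DMSO as negative control and baseline.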
# [10] = read-out: Interleukin-8 (IL8), CXCL8 (gene 3576); assay: BSK_3C_IL8: BioMAP Diversity Plus: 3C Assay for Interleukin-8 (IL8) Biomarker Activity (AID 2283020); details: primary human endothelial cells (HUVEC); actives raise or lower the signal
# Outline: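 Primary human umbilical vein endothelial cells were dosed for 24 h. IL-8 was quantified by ELISA and fitted bidirectionally against DMSO. Cytotoxicity was assessed in parallel cultures by SRB staining at 560 nm.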
# [11] = read-out: Monokine induced gamma interferon (MIG), CXCL9 (gene 4283); assay: BSK_3C_MIG: BioMAP Diversity Plus: 3C Assay for Monokine induced gamma interferon (MIG) Biomarker Activity (AID 2283021); details: primary human endothelial cells (HUVEC); actives raise or lower the signal;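 for AC50: MIG protein level measured by immunoassay in the treated endothelial cultures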
# Outline: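 HUVEC primary endothelial cultures dosed with chemical; MIG quantified by ELISA at 24 h. Data fitted bidirectionally against DMSO control, with parallel SRB total-protein staining for cytotoxicity.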
# [12] = biological target: human Vitamin D Receptor (VDR), VDR (gene 7421) (UniProt P11473); assay: ATG_VDR_TRANS: Attagene TRANS-FACTORIAL HepG2 Assay for human Vitamin D Receptor (VDR) (AID 2283022; active = hit-call score of the fitted dose curve at least 0.9, where 1 is the maximum)
# Outline: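 HepG2 cells were transiently transfected with multiple GAL4-UAS reporter units, so signal reflects exogenous chimeric receptor-Gal4 activity. After 24 h compound exposure, reporter mRNA was measured by RT-PCR, fluorescent labelling and capillary electrophoresis, fitted for gain of signal versus DMSO.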
# [13] = BSK_3C_SRB: Viability Assessment in the BioMAP Diversity Plus: 3C Assay (AID 2283023); details: primary human endothelial cells (HUVEC);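 note: fitted both ways against DMSO so a hit may be signal rise or drop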
# Outline: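 Primary human umbilical vein endothelial cells in the 3C system were read 24 h after compound dosing. Total protein was stained with 0.1% sulforhodamine B after 10% TCA fixation and read at 560 nm, with bidirectional fitting against DMSO as baseline.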
# [14] = read-out: Matrix Metallopeptidase 1 (MMP1), MMP1 (gene 4312); assay: BSK_BE3C_MMP1: BioMAP Diversity Plus: BE3C Assay for Matrix Metallopeptidase 1 (MMP1) Biomarker Activity (AID 2283024); details: primary human bronchial epithelial cells; actives raise or lower the signal
# Outline: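 Human primary bronchial epithelial cells (BE3C system) dosed for 24 h; MMP-1 quantified by ELISA. Bidirectional fit against DMSO; cytotoxicity tracked in parallel cultures by SRB total-protein staining.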
# [15] = read-out: Pselectin, SELP (gene 6403); assay: BSK_4H_Pselectin: BioMAP Diversity Plus: 4H Assay for Pselectin Biomarker Activity (AID 2283026); details: primary human endothelial cells (HUVEC); actives raise or lower the signal
# Outline: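 Primary human umbilical vein endothelial cells were treated 24 h, and cell-surface P-selectin was then quantified by ELISA. Bidirectional fit versus DMSO; cytotoxicity checked in parallel cultures by SRB total-protein staining.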
# [16] = BSK_4H_SRB: Viability Assessment in the BioMAP Diversity Plus: 4H Assay (AID 2283027); details: primary human endothelial cells (HUVEC);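 note: cells exposed to compound for 24 h before staining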;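 for AC50: curves fitted both ways versus DMSO so AC50 may be loss or gain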
# Outline: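 Human umbilical vein endothelial cells were dosed with chemical and, after 24 h, fixed with 10% TCA, stained with 0.1% sulforhodamine B, and read at 560 nm to give total protein as a cytotoxicity measure. Bidirectional fitting relative to DMSO control.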
# [17] = BSK_BE3C_SRB: Viability Assessment in the BioMAP Diversity Plus: BE3C Assay (AID 2283028); details: primary human bronchial epithelial cells;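 for AC50: fitted both ways so AC50 may mark signal gain or loss versus DMSO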
# Outline: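 Human primary bronchial epithelial cells were exposed to test chemicals for 24 h. Total protein in parallel cultures was then measured by staining with 0.1% sulforhodamine B after 10% TCA fixation, with absorbance read at 560 nm. Activity was fitted bidirectionally against DMSO.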
# [18] = biological target: human RAR-related Orphan Receptor gamma (RORg), RORC (gene 6097) (UniProt P51449); assay: ATG_RORg_TRANS: Attagene TRANS-FACTORIAL HepG2 Assay for human RAR-related Orphan Receptor gamma (RORg) (AID 2283011; active = hit-call score of the fitted dose curve at least 0.9, where 1 is the maximum)
# Outline: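 Readout: reporter transcript induction (RT-PCR, fluorescent primer extension, capillary electrophoresis) after 24 h compound exposure of transiently transfected HepG2 cells carrying a RORg-Gal4 chimera and GAL4-UAS reporters; DMSO served as baseline, with increasing signal fitted.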
# [19] = read-out: Thrombomodulin, THBD (gene 7056); assay: BSK_3C_Thrombomodulin: BioMAP Diversity Plus: 3C Assay for Thrombomodulin Biomarker Activity (AID 2283029); details: primary human endothelial cells (HUVEC); actives raise or lower the signal
# Outline: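 Human umbilical vein endothelial cells were exposed to chemicals for 24 h; cell-surface thrombomodulin quantified by ELISA, with bidirectional fitting against DMSO baseline.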
# [20] = BSK_3C_Vis: BioMAP Diversity Plus: 3C Assay for Morphology Visualization (AID 2283025); details: primary human endothelial cells (HUVEC);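 note: fitted both ways so gain or loss versus DMSO counts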
# Outline: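 Human umbilical vein endothelial cell morphology was inspected by light microscopy 24 h after chemical dosing; scored bidirectionally relative to DMSO.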
# Chain of human RAR-related Orphan Receptor beta (RORb), RORB (gene 6096) (Q92753 whole entry, looked up, the tested form may be a part): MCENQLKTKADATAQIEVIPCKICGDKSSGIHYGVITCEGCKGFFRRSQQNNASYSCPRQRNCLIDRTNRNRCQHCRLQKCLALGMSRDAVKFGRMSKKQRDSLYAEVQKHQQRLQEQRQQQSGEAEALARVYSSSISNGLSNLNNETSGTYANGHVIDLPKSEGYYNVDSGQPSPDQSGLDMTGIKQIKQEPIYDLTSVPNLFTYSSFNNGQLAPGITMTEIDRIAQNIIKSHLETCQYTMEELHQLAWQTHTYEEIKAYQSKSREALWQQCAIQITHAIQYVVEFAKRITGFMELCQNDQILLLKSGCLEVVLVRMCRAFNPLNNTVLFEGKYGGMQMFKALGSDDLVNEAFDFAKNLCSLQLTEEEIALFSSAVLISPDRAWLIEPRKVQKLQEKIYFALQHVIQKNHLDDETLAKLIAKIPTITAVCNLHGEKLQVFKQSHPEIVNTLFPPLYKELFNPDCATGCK
# Chain of Retinoic acid receptor RXR-alpha (Homo sapiens) (P19793 whole entry, looked up, the tested form may be a part): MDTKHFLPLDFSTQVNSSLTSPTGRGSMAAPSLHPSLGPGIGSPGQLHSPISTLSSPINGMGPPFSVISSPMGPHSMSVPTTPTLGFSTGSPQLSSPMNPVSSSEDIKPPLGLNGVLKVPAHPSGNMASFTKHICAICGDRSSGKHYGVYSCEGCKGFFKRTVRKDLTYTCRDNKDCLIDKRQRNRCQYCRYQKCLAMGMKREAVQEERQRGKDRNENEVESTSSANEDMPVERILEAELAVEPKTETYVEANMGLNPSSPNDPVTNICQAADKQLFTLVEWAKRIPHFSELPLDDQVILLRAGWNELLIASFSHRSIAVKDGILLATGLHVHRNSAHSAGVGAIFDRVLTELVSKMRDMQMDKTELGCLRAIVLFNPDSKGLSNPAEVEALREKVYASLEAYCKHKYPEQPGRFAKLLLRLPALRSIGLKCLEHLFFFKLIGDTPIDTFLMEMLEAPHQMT
# Chain of E-selectin (Homo sapiens) (P16581 whole entry, looked up): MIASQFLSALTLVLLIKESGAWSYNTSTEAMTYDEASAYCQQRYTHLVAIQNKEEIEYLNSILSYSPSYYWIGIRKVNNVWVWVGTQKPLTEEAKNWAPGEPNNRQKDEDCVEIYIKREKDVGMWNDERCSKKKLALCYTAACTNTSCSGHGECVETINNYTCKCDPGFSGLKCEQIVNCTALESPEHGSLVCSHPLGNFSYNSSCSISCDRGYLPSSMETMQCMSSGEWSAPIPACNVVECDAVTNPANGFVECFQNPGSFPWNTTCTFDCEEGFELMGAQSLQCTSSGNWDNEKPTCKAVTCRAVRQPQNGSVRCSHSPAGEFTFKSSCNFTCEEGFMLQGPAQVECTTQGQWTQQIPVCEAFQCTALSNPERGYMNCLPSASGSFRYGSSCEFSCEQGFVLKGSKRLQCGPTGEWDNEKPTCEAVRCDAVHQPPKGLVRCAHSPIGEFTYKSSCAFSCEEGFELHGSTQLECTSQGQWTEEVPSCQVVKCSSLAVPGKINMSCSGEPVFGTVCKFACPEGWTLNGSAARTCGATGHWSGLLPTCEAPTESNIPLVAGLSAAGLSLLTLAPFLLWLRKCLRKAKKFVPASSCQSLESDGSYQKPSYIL
# Chain of human Vitamin D Receptor (VDR), VDR (gene 7421) (P11473 whole entry, looked up, the tested form may be a part): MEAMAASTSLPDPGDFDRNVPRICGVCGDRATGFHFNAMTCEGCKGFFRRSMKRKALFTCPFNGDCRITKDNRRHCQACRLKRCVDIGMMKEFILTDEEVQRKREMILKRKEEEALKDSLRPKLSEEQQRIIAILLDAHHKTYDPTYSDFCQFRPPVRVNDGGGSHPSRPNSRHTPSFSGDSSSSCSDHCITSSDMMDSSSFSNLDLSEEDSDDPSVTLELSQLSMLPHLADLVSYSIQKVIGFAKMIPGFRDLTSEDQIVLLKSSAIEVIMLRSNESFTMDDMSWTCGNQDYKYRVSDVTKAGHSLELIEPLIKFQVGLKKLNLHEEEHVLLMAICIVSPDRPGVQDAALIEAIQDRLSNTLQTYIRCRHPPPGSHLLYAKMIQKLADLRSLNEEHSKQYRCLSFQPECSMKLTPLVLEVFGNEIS
# Chain of human RAR-related Orphan Receptor gamma (RORg), RORC (gene 6097) (P51449 whole entry, looked up, the tested form may be a part): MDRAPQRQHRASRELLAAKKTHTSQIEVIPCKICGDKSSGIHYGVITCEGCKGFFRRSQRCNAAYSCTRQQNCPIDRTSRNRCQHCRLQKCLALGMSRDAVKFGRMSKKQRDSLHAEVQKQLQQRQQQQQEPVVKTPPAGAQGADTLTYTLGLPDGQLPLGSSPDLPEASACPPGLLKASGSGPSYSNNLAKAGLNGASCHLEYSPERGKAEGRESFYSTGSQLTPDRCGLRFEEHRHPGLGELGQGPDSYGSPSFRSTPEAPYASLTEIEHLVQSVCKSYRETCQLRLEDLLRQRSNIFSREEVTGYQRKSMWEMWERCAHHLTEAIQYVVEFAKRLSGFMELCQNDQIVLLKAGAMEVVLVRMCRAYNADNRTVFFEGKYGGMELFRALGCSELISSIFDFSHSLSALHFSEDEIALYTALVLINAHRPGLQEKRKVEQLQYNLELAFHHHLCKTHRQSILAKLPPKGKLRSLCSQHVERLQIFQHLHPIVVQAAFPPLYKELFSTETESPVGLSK
# Chain of human Thyroid Receptor alpha (THRa1), THRA (gene 7067) (P10827 whole entry, looked up, the tested form may be a part): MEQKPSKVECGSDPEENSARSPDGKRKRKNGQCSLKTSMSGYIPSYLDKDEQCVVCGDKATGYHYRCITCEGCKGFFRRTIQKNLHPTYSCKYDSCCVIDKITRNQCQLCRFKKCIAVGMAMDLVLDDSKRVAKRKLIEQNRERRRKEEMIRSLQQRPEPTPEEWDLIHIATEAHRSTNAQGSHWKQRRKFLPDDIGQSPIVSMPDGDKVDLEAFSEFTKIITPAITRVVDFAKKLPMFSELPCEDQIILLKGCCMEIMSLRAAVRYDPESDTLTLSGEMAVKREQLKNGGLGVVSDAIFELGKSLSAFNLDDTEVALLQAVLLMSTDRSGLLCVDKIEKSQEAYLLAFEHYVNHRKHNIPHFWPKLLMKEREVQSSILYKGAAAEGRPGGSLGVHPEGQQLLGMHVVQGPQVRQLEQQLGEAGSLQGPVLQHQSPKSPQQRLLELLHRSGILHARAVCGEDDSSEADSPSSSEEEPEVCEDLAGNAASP
# Chain of human Retinoid X Receptor beta (RXRb), RXRB (gene 6257) (P28702 whole entry, looked up, the tested form may be a part): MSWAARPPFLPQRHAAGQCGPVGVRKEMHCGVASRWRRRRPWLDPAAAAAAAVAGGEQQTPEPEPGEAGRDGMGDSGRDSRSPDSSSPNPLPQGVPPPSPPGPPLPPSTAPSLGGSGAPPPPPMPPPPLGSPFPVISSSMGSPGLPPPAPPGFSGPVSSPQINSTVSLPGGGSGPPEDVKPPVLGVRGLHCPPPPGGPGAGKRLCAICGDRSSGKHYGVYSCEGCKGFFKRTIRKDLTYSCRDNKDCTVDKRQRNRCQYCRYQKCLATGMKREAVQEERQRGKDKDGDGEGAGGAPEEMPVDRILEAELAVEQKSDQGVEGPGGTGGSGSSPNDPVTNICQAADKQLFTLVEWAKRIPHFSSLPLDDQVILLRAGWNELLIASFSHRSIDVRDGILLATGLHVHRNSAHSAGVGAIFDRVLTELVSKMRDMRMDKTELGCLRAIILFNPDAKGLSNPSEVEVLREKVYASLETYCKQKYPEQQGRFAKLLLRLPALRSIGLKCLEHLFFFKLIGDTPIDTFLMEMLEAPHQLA
smiles,measurement,setting,value
Oc1c(Cl)c(Cl)c(Cl)c(Cl)c1Cl,outcome,[1],inactive
same,outcome,[2],inactive
same,outcome,[3],inactive
same,outcome,[4],inactive
same,AC50,[5],14 µM (active) and 10.8 µM (active)
same,AC50,[6],13.8 µM (active) and 21.4 µM (active)
same,AC50,[7],13.7 µM (active)
same,AC50,[8],7.96 µM (active)
same,outcome,[8],inactive
same,AC50,[9],14.7 µM (active) and 13.5 µM (active)
same,AC50,[10],20 µM (active)
same,outcome,[10],inactive
same,AC50,[11],34.5 µM (active)
same,outcome,[11],inactive
same,AC50,[12],9.71 µM (active)
same,outcome,[12],inactive
same,AC50,[13],15.4 µM (active) and 13 µM (active)
same,AC50,[14],26.1 µM (active)
same,outcome,[14],inactive
same,AC50,[15],8.49 µM (active) and 9.69 µM (active)
same,AC50,[16],10.2 µM (active) and 9.07 µM (active)
same,AC50,[17],4.33 µM (active) and 28.2 µM (active)
CCC(C)(CC)c1cc(NC(=O)c2c(OC)cccc2OC)on1,outcome,[18],inactive
same,outcome,[3],inactive
same,outcome,[5],inactive
same,outcome,[6],inactive
same,outcome,[7],inactive
same,outcome,[8],inactive
same,outcome,[9],inactive
same,outcome,[10],inactive
same,outcome,[11],inactive
same,outcome,[12],inactive
same,outcome,[13],inactive
same,outcome,[14],inactive
same,outcome,[15],inactive
same,outcome,[16],inactive
same,outcome,[17],inactive
Clc1ccc(Cl)cc1,outcome,[1],inactive
same,outcome,[18],inactive
same,outcome,[2],inactive
same,outcome,[3],inactive
same,outcome,[5],inactive
same,outcome,[6],inactive
same,outcome,[7],inactive
same,outcome,[8],inactive
same,outcome,[9],inactive
same,outcome,[10],inactive
same,outcome,[11],inactive
same,outcome,[12],inactive
same,outcome,[13],inactive
same,outcome,[14],inactive
same,outcome,[15],inactive
same,outcome,[16],inactive
same,outcome,[17],inactive
same,outcome,[19],inactive
COS(=O)(=O)OC,outcome,[1],inactive
same,outcome,[2],inactive
same,outcome,[3],inactive
same,outcome,[4],inactive
same,outcome,[5],inactive
same,outcome,[6],inactive
same,outcome,[7],inactive
same,outcome,[8],inactive
same,outcome,[9],inactive
same,outcome,[10],inactive
same,outcome,[11],inactive
same,outcome,[12],inactive
same,outcome,[13],inactive
same,outcome,[14],inactive
same,outcome,[20],inactive
same,outcome,[15],inactive
same,outcome,[16],inactive
same,outcome,[17],inactive
same,outcome,[19],inactive
OCC(O)CO,outcome,[18],inactive
same,outcome,[2],inactive
same,outcome,[3],inactive
Cc1ccc(O)c(C)c1,outcome,[1],inactive
same,outcome,[3],inactive
same,outcome,[4],inactive
same,outcome,[5],inactive
same,outcome,[6],inactive
same,outcome,[7],inactive
same,outcome,[8],inactive
same,AC50,[9],7.99 µM (active)
same,outcome,[10],inactive
same,outcome,[11],inactive
same,outcome,[13],inactive
same,outcome,[14],inactive
same,outcome,[20],inactive
same,outcome,[15],inactive
same,outcome,[16],inactive
same,outcome,[17],inactive
same,outcome,[19],inactive

# From PubChem BioAssay (EPA / NIEHS)
